In PubChem BioAssay (EPA / NIEHS) one finds outcome and AC50 data, which are given here for seven compounds.

Activity calls are given as the source filed them. How the source made its calls: active means hit-call score of the fitted dose curve at least 0.9, where 1 is the maximum; inactive means score below 0.9.

Experiment [1] can be described thus: ATG_M_61_CIS: Attagene CIS-FACTORIAL HepG2 Assay for M61 Transcription Factor (Internal Marker) (AID 2282937). The conditions noted are these: HepG2 Attagene CIS-FACTORIAL M61 internal marker reporter; actives raise or lower the signal. The method, boiled down: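 Fluorescence from labelled cDNA fragments, separated by capillary electrophoresis, quantifies reporter induction. HepG2 cells bearing transiently transfected cis-promoter MRTUs were incubated with test chemical for 24 h; DMSO defined baseline for gain/loss fitting.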

The nature of experiment [2]: ATG_EGR_CIS: Attagene CIS-FACTORIAL HepG2 Assay for human Early Growth Response 1 (EGR1) (AID 2282938). Conditions: HepG2 Attagene CIS-FACTORIAL EGR reporter mRNA; actives raise or lower the signal. The method, boiled down: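 Cell-based multiplex transcription assay: HepG2 carrying transfected cis-element reporter units, 24 h chemical treatment. Fluorescence from capillary electrophoresis of RT-PCR products gives mRNA levels; fitting is bidirectional relative to DMSO.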

Experiment [3] is described as follows: ATG_M_19_CIS: Attagene CIS-FACTORIAL HepG2 Assay for M19 Transcription Factor (Internal Marker) (AID 2282939). The conditions noted are these: HepG2 Attagene CIS-FACTORIAL M19 internal marker reporter; actives raise or lower the signal. The method, boiled down: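 Background-control endpoint from a multiplexed HepG2 reporter panel. Cells carrying cis-regulated reporter constructs are treated 24 h, then reporter transcripts are amplified, fluorescently labelled and sized by capillary electrophoresis. DMSO defines baseline.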

A short description of experiment [4]: ATG_ERE_CIS: Attagene CIS-FACTORIAL HepG2 Assay for Estrogen Response Element (ERE) (AID 2282940). Conditions: HepG2 ERE cis-reporter, Attagene RNA transcript; actives raise or lower the signal. The method, boiled down: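 Cells used were human hepatoma HepG2, transfected with multiple reporter transcription units under cis-regulatory promoters. Reporter mRNA, read 24 h post-dosing via fluorescent RT-PCR products on capillary electrophoresis, was fitted bidirectionally relative to DMSO.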

Experiment [5] is described as follows: ATG_Ets_CIS: Attagene CIS-FACTORIAL HepG2 Assay for human Erythroblast Transformation Specific (ETS) (AID 2282941). The conditions noted are these: HepG2 ETS cis-reporter transcription, actives raise or lower the signal. Summed up: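 Cis-regulated reporter mRNA induction in HepG2 (transient transfection), 24 h exposure, RT-PCR plus capillary electrophoresis detection; DMSO serves as negative control and baseline.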

Experiment [6] is described as follows: ATG_FoxO_CIS: Attagene CIS-FACTORIAL HepG2 Assay for human Forkhead box O (FoxO) (AID 2282943). Conditions: HepG2 Attagene cis-reporter, FoxO element, mRNA; actives raise or lower the signal. The method, boiled down:
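HepG2 cells transiently transfected with cis-element-driven reporter units report endogenous FoxO activity. After 24 h chemical exposure, reporter mRNA quantified by RT-PCR, fluorescent labeling, HpaI digestion and capillary electrophoresis; bidirectional fit versus DMSO.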

Experiment [7] can be described thus: ATG_GATA_CIS: Attagene CIS-FACTORIAL HepG2 Assay for human GATA Binding Protein (AID 2282944). The conditions noted are these: HepG2 GATA cis-element reporter, Attagene multiplex mRNA; actives raise or lower the signal. Summed up:
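Endogenous transcription factor activity was captured through cis-promoter-driven reporters in transfected HepG2 cells. After 24 h exposure, reporter transcripts were quantified by RT-PCR with fluorescent capillary electrophoresis, and responses fitted both directions against DMSO.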

The nature of experiment [8]: ATG_E_Box_CIS: Attagene CIS-FACTORIAL HepG2 Assay for human Enhancer Box (E-box) (AID 2282936). Conditions: HepG2 E-box cis-reporter transcription, actives raise or lower the signal. The method, boiled down: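 Transiently transfected HepG2, endogenous TF-driven reporters, 24 h dosing. Readout: RT-PCR plus capillary electrophoresis of fluorescent reporter fragments. Gain or loss of signal fitted bidirectionally against DMSO baseline.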

Experiment [9] deals with Hepatocyte nuclear factor 3-beta (Homo sapiens) (UniProt Q9Y261). Nature of the experiment: ATG_FoxA2_CIS: Attagene CIS-FACTORIAL HepG2 Assay for human Forkhead box A2 (FOXA2) (AID 2282942). Conditions: HepG2 cis-reporter transcription factor activity, 24 h; actives raise or lower the signal. The method, boiled down:
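In transiently transfected human HepG2 cells, promoter-driven reporter mRNA levels after 24 h chemical exposure are determined via RT-PCR with capillary electrophoresis. DMSO serves as baseline for bidirectional fitting.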

Hepatocyte nuclear factor 3-beta (Homo sapiens), sequence (Q9Y261 whole entry, looked up): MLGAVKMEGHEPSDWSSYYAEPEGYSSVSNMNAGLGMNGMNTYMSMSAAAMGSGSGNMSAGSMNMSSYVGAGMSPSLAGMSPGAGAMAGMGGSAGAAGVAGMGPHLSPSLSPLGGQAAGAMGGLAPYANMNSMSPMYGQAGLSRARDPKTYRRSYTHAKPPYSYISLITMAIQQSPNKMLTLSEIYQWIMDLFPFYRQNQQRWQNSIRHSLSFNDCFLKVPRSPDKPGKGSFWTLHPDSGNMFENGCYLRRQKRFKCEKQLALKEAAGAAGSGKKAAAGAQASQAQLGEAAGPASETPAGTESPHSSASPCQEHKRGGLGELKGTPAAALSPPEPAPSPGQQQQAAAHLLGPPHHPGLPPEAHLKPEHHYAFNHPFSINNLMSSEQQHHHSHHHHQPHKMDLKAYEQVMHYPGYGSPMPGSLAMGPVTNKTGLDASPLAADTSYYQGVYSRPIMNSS

For `CN(C)c1ccc(C=O)cc1`, the compound was classed as inactive in experiment [1], in [2], in experiment [3], in experiment [4], in experiment [5] and in experiment [6]. Also, the compound was classed as inactive in experiment [7].

With `Cc1ccncc1`, the outcome in [8], in experiment [1], in [2], in [3], in [4] and in experiment [5] was inactive. In addition, the outcome in experiment [6] and in experiment [7] was inactive.

In the case of `[Cl][Dy]([Cl])[Cl]`, the outcome in [8], in experiment [1], in experiment [2], in experiment [3], in experiment [4] and in experiment [5] was inactive. Further, the compound was called inactive in [9], in experiment [6] and in [7].

`CCCCCCCCCCCCOCCOS(=O)(=O)O`: the result in [8], in experiment [1], in [2], in experiment [3], in experiment [4] and in experiment [9] was inactive. In addition, the result in [6] and in [7] was inactive.

`O=C(OCc1ccccc1)c1ccccc1O`: the outcome in experiment [8], in [1], in [2], in [3], in [5] and in experiment [9] was inactive. Further, the compound was classed as inactive in experiment [6] and in experiment [7]. The AC50 in experiment [4] is 76.3 µM (active).

As to `CCCCCCOC(C)=O`, the result in [1], in experiment [2], in experiment [3], in experiment [4], in experiment [5] and in experiment [9] was inactive. Further, the compound was classed as inactive in experiment [6] and in experiment [7].

As to `CCCCCCCOC(C)=O`, the outcome in experiment [8], in experiment [1], in experiment [2], in [3], in experiment [5] and in experiment [6] was inactive. Further, the call in [7] was inactive. Also, the AC50 in [4] is 3.71 µM (active).

As usually defined, the AC50 is the midpoint of the concentration-response curve, whichever way the signal moves.
